Bioassay records: PubChem BioAssay, National Center for Advancing Translational Sciences (NCATS)
KinaseGlo FLuc: counter-screen: inhibitors of Kinase-Glo firefly luciferase; Q27757; Kinase-Glo luciferase, ATP luminescence, 8 min; Potency, µM (titrated, usually from 38.3 µM), without a hit: at the highest dose activity change, negative = inhibition, most hits filed as inhibitors; actives 0.28% (n = 200,000); AID 1379; note: % is set by controls: 0 for no effect and ±100 for the full control effect; nearly all actives have a fitted effect of over 60% in size
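Kinase-Glo luciferase light output from ATP and luciferin was measured with 10 uM ATP, within the enzyme's linear range. Buffer: 50 mM imidazole pH 7.2, 50 mM KCl, 7 mM MgCl2, 0.01% Tween 20, 0.05% BSA; luminescence read after 8 min at ambient temperature.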
ELG1 genotox: inducers of genotoxicity in HEK293T ELG1-luciferase cells | Potency, µM (top dose mostly 46 µM), for the others: top-dose activity change, positive = activation, hits mostly activators | actives 1.3% (n = 330,000) | HEK293T ELG1-luciferase reporter, luminescence, 16 h | AID 504466; note: % of control where 0% means no effect; nearly all actives have a fitted effect of over 60% in size
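Reporter readout depends on ELG1 protein level, which increases with genetic stress. After 16 hr compound exposure at 37 °C, luciferase activity was quantified using ONE-Glo.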
NPC1 prom act: NPC1 promoter activation | actives 2.4% (n = 320,000) | Huh7 NPC1 promoter luciferase reporter, 24 h | Potency, µM (top dose mostly 9.22 µM), for the others: at the highest dose activation, actives largely listed as activators; note: % of control where 0% means no effect; nearly all actives have a fitted effect of over 60% in size
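Luciferase expression driven by the NPC1 promoter was measured in stably transfected Huh7 cells after a 24 h compound incubation, using a luciferase reagent and a luminescence read.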
SMN2 splice up: enhancers of SMN2 splice variant expression; HEK293 SMN2-luciferase splicing reporter, luminescence, 30-36 h; Potency, µM (highest dose often 46.1 µM), inactives show at the highest dose activity change, positive = activation, usual class: activators; actives 2.8% (n = 210,000); note: % of control where 0% means no effect; nearly all actives have a fitted effect of over 55% in size
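HEK293 cells carry an SMN2 […]–luciferase reporter in which exon 7 inclusion puts luciferase in frame. Cells were plated 10-12 h before compound addition, then incubated 30-36 h at 37C. ONE-Glo luminescence was read; sodium butyrate at 4.5 mM final served as control.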
FLuc counter: firefly luciferase modulation, counter-screen for miR-21 project. P08659. purified FLuc, Km substrates, luminescence inhibition. Potency, µM (top dose mostly 57.5 µM), inactives show at the top dose activity change, negative = inhibition, hits mostly inhibitors. actives 6.9% (n = 360,000);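 note: plate controls were vehicle for no effect and reference inhibitor for full effect; nearly all actives have a fitted effect of over 55% in size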
Target sequence (P08659 whole entry, looked up): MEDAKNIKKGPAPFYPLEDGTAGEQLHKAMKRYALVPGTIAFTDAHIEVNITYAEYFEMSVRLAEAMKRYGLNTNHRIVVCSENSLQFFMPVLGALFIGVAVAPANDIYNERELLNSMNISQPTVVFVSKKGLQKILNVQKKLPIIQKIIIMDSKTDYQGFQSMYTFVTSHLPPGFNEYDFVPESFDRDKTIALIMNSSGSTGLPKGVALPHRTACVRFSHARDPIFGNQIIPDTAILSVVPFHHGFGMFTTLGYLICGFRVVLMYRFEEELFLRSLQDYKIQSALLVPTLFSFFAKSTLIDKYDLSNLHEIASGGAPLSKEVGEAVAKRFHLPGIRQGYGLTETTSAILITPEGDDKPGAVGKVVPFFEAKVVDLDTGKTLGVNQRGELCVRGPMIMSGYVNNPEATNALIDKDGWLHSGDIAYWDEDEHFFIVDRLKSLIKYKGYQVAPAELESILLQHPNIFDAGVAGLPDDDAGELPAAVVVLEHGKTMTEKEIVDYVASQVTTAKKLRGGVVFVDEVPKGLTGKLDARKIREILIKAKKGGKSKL
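Purified P. pyralis luciferase (10nM final) with 10uM D-luciferin and 10uM ATP (Km levels) in 50mM Tris acetate pH 7.5, 10mM Mg acetate, 0.01% Tween-20, 0.05% BSA; qHTS 6-point titration, ~60 µM downward; luminescence read.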
Rab9 prom act: Rab9 promoter activation | Huh7 Rab9 promoter-luciferase reporter, luminescence, 24 h | Potency, µM (top dose mostly 9.22 µM), without a hit: at the top dose activation, negative = inhibition, usual class: activators | actives 2.8% (n = 320,000) | AID 485297; note: % of control where 0% means no effect; nearly all actives have a fitted effect of over 60% in size
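Luminescence read-out: Huh7 cells stably expressing Rab9-luciferase, treated 24 h with compound at 37 °C, then lysed with luciferase reagent for 10 min at ambient before reading.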
* marks the source's active call; other numbers are inactive results; ? = inconclusive; . = not tested or not shown; [ ] = dose if it differs, or a comment. In the library only some 7.5% were active in any assay of this set; here they are far more common. Calls come from the whole dose curve; as a rule, active = well fitted curve in the direction sought with a large enough effect; inconclusive = small, poorly fitted or top-dose-only effect, or another doubt; inactive = no such curve, though single readings can be large; an effect the other way counts as inactive or inconclusive. Potency is the fitted concentration of half-maximal effect.

SMILES	KinaseGlo FLuc	ELG1 genotox	NPC1 prom act	SMN2 splice up	FLuc counter	Rab9 prom act
CCN1CCN(C(=O)CN2C(=O)c3ccccc3S2(=O)=O)CC1	.	?	?	.	?	2.5µM*
O=C(COc1ccccc1)Nc1ccccc1Cl	2%	?	?	-11%	15µM*	?
COc1ccccc1-c1nnc(NC(=O)C(C)Sc2nncn2C)s1 (centres undefined)	0%	12%	3%	-38%	19µM*	14%
CC1(C)Cc2c(sc3nc(-c4ccccc4)n(N)c(=O)c23)CO1	0%	1%	17%	-4%	?	14%
Cn1c(-c2ccc3c(c2)OCO3)cnc1NCc1ccccc1Cl	-1%	10%	25%	?	12µM*	?
CCOCc1cc(CN2CCCC(CNC(=O)c3ccco3)C2)ccc1OC (centres undefined)	.	0%	-1%	.	0%	-3%
Cc1nn(C)c(C)c1CNC(=O)Nc1cccc(Cl)c1	0%	-1%	21%	.	?	?
Cc1ccc(-c2cc(C(=O)N3CCOCC3)c3cc(C)ccc3n2)cc1	.	1%	15%	.	6.7µM*	5%
COc1cc(OC)c(NS(=O)(=O)c2c(C(=O)N3CCC(C)CC3)c(C)n(C)c2C)cc1Cl	.	.	.	.	-6%	.
COC(=O)c1ccc(OCCOc2ccccc2C)cc1	.	3%	2%	.	?	10%
CC(=O)Nc1ccccc1C(=O)C(=O)Nc1ccc(C)c(C)c1	2%	?	2µM*	18µM*	?	0.89µM*
Cc1ccc2nc(-c3ccc(NC(=O)C4CCCO4)cc3)[nH]c2c1 (centres undefined)	-12%	?	0.28µM*	0.56µM*	0.6µM*	0.32µM*
Cc1ccc(NC(=O)CSCC(=O)NCCc2ccccc2)c(C)c1	.	2%	-2%	.	2%	7%
Cc1cccc(NC(=S)NC(=O)/C=C/c2ccco2)n1	-2%	?	?	-5%	?	3.5µM*
COc1ccc(CNC(=O)c2ccc(SC)cc2OC)cc1	3%	2%	0%	8%	-3%	2%
CCOC(=O)c1c(Nc2ccc(OC)cc2)nnc(-c2ccccc2)c1-c1ccccc1	.	.	.	-49%	-5%	.
O=C(Cn1ccc2cc(S(=O)(=O)N3CCCCCC3)ccc21)NCCc1ccccc1Cl	.	.	.	.	1%	.
O=c1nc2c(-c3cccc(Br)c3)n[nH]n2c2ccccc12	.	?	?	.	4.8µM*	3.5µM*
C#C[C@@]1(O)CCC2C3CCc4cc(O)ccc4C3CC[C@@]21C (some centres undefined)	-3%	.	.	5%	.	.
CCC12CN3CC(CC)(CN(C1)C3c1ccc(OCc3ccccc3)cc1)C2=O (centres undefined)	.	.	.	3%	-2%	.
COc1ccc(S(=O)(=O)N(Cc2nc(-c3ccc(Cl)cc3)no2)C2CCCCC2)cc1	.	.	.	-1%	-7%	.
O=C1S/C(=C\C=C\c2ccco2)C(=O)N1c1ccccc1	1%	8%	?	-9%	?	?
CSc1ccc(/C=C/C(=O)c2ccc(NC(=O)C(C)C)cc2)cc1	-2%	-2%	-2%	-14%	9.5µM*	-10%
Nc1nc(CCl)nc(Nc2ccc3ccccc3c2)n1	.	28%	-37%	.	3µM*	-54%
CCn1c(C)c(C)c2cc(C(=O)NC3CCCCCC3)ccc21	.	9%	16%	.	12µM*	?
O=C1NN(c2ccccc2)C(=O)/C1=C/c1ccc(Sc2cccc3ccccc23)o1	-2%	3%	1%	.	-2%	-2%
Cc1cc(C)cc(C(=O)Nc2nnc(SCC(=O)N3CCCc4ccccc43)s2)c1	5%	2%	-2%	3%	?	1%
Cn1c(-c2nonc2N)nc2ccccc21	.	-5%	0%	.	3%	-2%
Cc1ccc(-c2nc(C)c(C(=O)O)s2)cc1	-2%	?	-14%	.	4.8µM*	?
